Assay outcomes as filed in PubChem.
PLK1 PBD block: PLK1 (human) polo-box domain binding inhibition | P53350 | Plk1 PBD binding of FITC phosphopeptide, fluorescence polarization | Potency, µM, inactives show max response, negative = inhibition, most hits filed as inhibitors | 360,000 tested, 2.8% active | AID 720504; also: series mostly up to about 57 µM; % is scaled to controls: 0 for no effect and ±100 for the full control effect; nearly all actives have a fitted effect of over 65% in size
Target sequence (P53350 whole entry, looked up, the tested form may be a part): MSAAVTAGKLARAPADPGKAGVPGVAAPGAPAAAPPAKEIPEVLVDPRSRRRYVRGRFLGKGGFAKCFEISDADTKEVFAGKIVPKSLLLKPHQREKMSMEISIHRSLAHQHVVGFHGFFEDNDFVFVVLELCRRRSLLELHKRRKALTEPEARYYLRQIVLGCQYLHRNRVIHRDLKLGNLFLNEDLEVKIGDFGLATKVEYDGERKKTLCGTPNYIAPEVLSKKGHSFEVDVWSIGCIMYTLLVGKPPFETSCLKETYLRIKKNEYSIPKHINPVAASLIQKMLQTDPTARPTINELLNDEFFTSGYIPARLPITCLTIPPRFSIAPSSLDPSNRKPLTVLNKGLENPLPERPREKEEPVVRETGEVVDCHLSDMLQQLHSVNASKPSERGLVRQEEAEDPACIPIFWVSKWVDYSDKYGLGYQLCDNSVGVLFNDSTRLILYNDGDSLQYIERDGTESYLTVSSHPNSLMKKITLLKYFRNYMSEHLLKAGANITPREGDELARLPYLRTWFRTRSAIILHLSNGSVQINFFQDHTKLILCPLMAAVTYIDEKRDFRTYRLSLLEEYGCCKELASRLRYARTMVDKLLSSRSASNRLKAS
BAZ2B inh: BAZ2B (human) inhibition | Q9UIF8 | AlphaScreen BAZ2B-H3K14Ac peptide displacement | Potency, µM (top dose mostly 114 µM), inactives show at the top dose activity change, negative = inhibition, usual class: inhibitors | 360,000 tested, 4.4% active | AID 504333; also: % is scaled to controls: 0 for no effect and ±100 for the full control effect; nearly all actives have a fitted effect of over 60% in size
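AlphaScreen displacement of biotin-H3(5-23)K14Ac peptide (50 nM final) from BAZ2B (50 nM final) in PBS pH 7.4, 0.01% Tween-20; complex preformed 30 min RT, then compounds (top 110 uM) 30 min RT, beads 20 min dark.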
HP1b chromo inh: inhibitors of HP1-beta chromodomain binding to methylated histone tails | P83916 | AlphaScreen HP1-beta / biotin-H3K9me3 peptide binding | Potency, µM (top dose mostly 114 µM), for inactives: at the top dose activity change, negative = inhibition, usual class: inhibitors | 390,000 tested, 0.56% active | AID 540317; also: nearly all actives have a fitted effect of over 70% in size
Target sequence (P83916 whole entry, looked up): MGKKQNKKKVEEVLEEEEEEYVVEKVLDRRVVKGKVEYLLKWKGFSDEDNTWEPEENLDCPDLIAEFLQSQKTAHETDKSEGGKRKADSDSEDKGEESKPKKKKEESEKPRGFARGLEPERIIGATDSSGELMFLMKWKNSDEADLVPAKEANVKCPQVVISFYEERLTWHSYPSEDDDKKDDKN
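AlphaScreen: HP1-beta (50 nM) preformed 30 min with biotin-H3(1-18)K9me3 peptide (50 nM) in PBS pH 7.4, 0.01% Tween-20. Compound added for 30 min at RT, then streptavidin donor/nickel chelate acceptor beads (10 ug/mL) for 30 min.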
12-LOX inh: ALOX12 (human) lipoxygenase inhibition; Potency, µM (top dose mostly 108 µM), for inactives: at the highest dose activity change, negative = inhibition, hits mostly inhibitors; AID 1671190; 580,000 tested, 1.1% active; purified 12hLO, xylenol orange hydroperoxide absorbance; P18054; also: % is scaled to controls: 0 for no effect and ±100 for the full control effect
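Hydroperoxide product was detected by ferrous iron/xylenol orange as the 573 to 405 nm absorbance ratio. Arachidonic acid at 40 uM (final) was turned over for 30 min at room temperature by 150 nM human 12hLO, pH 7.0 Hepes buffer, after 15 min compound preincubation.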
G9a block: blocks human histone lysine methyltransferase G9a | Q96KQ7 | G9a H3K9 monomethylation, AlphaScreen, 2 h | Potency, µM (titrated, usually from 102 µM), without a hit: top-dose activity, negative = inhibition, hits mostly inhibitors | 350,000 tested, 8.8% active | AID 504332; also: % is scaled to controls: 0 for no effect and ±100 for the full control effect; nearly all actives have a fitted effect of over 75% in size
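Using a bead-based AlphaScreen, monomethylated H3K9 product from 2 h room-temperature reactions (G9a 20 nM, peptide 500 nM, SAM 20 uM) was detected with 0.5 ug/mL rabbit anti-H3K9me1 antibody.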
JMJD2A Tudor: JMJD2A Tudor domain (human) inhibition; O75164; AlphaScreen JMJD2A-Tudor / H3K4me3 peptide binding; Potency, µM (top dose mostly 114 µM), for the others: top-dose activity change, negative = inhibition, actives largely listed as inhibitors; 390,000 tested, 4.4% active; AID 504339; also: % is scaled to controls: 0 for no effect and ±100 for the full control effect; nearly all actives have a fitted effect of over 50% in size
* hit, by the source's call; u = inconclusive; x = no result given; [ ] = dose if it differs, or a comment. Hits are enriched below; roughly 9% of the tested compounds scored in any of these assays. Calls follow the shape of the dose curve; as a rule, active = well fitted curve in the direction sought with a large enough effect; inconclusive = small, poorly fitted or top-dose-only effect, or another doubt; inactive = no such curve, though single readings can be large; an effect the other way counts as inactive or inconclusive. Potency is read from the fitted curve at half-maximal effect.

SMILES | PLK1 PBD block | BAZ2B inh | HP1b chromo inh | 12-LOX inh | G9a block | JMJD2A Tudor
Nc1[nH]c(=S)[nH]c(=O)c1-c1ccccc1 | u | 0.5% | -28.1% | 7.08µM* | u | 35.5µM*
CCC(C(=O)NC1CC1)n1nc(C)c2c(C)n(-c3ccc(C)cc3)nc2c1=O (stereo not given) | 2.7% | -2.6% | 27.1% | 3.8% | 26.9% | -12.4%
CC1(C)CC(=O)C2=C(C1)N(c1cccnc1)C(N)=C(C#N)C2c1cccs1 (stereo not given) | 1.8% | -4.1% | 42.0% | -15.3% | -14.5%[59 µM] | -10.6%
COC(=O)c1cccc(N2C(=O)C(Cl)=C(N3CCOCC3)C2=O)c1 | -12.9% | -8.9% | 61.8% | -21.9% | 50.1µM* | -32.4%
Cc1nc2nc(-c3ccc(Cl)cc3)cn2nc1C | -5.2% | -0.5% | 42.5% | -24.4% | 26.6%[12.7 µM] | 5.5%
Cn1c(=O)c2c(-c3ccccc3)n(Cc3cccnc3)cc2n(C)c1=O | -14.7% | 1.7% | 36.1% | 56.4% | 10µM* | -18.1%
CC1=CC(C)(C)Nc2ccc(Cc3ccc4c(c3)C(C)=CC(C)(C)N4)cc21 | -7.2% | 14.1µM* | u | u | 10µM* | 17.8µM*
CC1Sc2ccc(C(=O)NNC(=O)CSc3cccc4cccnc34)cc2NC1=O (stereo not given) | x | x | x | 7.94µM* | x | x
COc1ccc(/C=C(\C#N)c2nc3ccccc3[nH]2)cc1I | x | x | x | 6.31µM* | x | x
CCCCCN1C(=O)/C(=C/c2c(N3CCc4ccccc4C3)nc3ccccn3c2=O)SC1=S | 5.5% | x | u | -8.8% | x | 39.8µM*
O=C(Nc1nc2ccccc2s1)c1ccc([N+](=O)[O-])o1 | -7.3% | 0.8% | 60.7% | -5.5% | 3.9% | -4.4%
CCOc1ccc(CN(CCC#N)C(=S)NC(=O)c2ccccc2)cc1 | -6.3% | -36.9% | 36.5% | -29.2% | 1.41µM* | -24.5%
COc1ccc(S(=O)(=O)NCc2ccccn2)cc1NC(=O)c1ccccc1C | -11.2% | u | 10.6% | u | -34.8% | 1µM*
O=[N+]([O-])c1ccc(-c2csc3[n+]2CCS3)cc1 | -27.3% | 0.8% | 16.7% | u | 35.5µM* | -14.1%
COc1ccc(CN2CCC(C(=O)c3cccc(Cl)c3)CC2)cc1 | -0.3% | 0.3% | 14.8% | 0.0% | -8.9%[0.501 µM] | -13.0%
O=C(Cc1ccccc1)N/N=C/c1cc2c(cc1Cl)OCO2 | -0.3% | 2.5% | 23.9% | -5.3% | 3.9%[59 µM] | -15.1%
COc1cc(NC(=O)COc2ccc(Cl)cc2)ccc1NC(=O)C(C)C | -18.8% | -16.2% | 3.6% | -1.3% | 25.1µM* | -10.7%
CCOc1ccc(NC(=O)[C@@H](NC(=O)c2ccccc2)[C@@H](C)CC)cc1 | -0.7% | u | 33.6% | 29.4% | u | 1.3%
Cc1ccc(C(=O)N[C@@H]2C=C(C(=O)NCCC(N)=O)C[C@@H](O)[C@@H]2O)cc1 | x | x | x | 57.0%[176 µM] | x | x
Cc1nc2ccc(NC(=O)COc3ccccc3)cc2s1 | -0.3% | 2.7% | 32.6% | -9.7% | -2.7% | -9.9%
CCN(CC)c1nc(N(CC)CC)[nH]c(=O)n1 | -5.9% | x | 32.2% | -2.7% | x | 0.0%
COc1cccc(CN2CCN(Cc3cccc(Br)c3)CC2)c1OC | -1.4% | 20µM* | 22.4µM* | u | u | 3.16µM*
O=C1CC(c2cccc(Cl)c2)Cc2c1cnn2-c1nc2ccccc2[nH]1 (stereo not given) | x | x | x | 0.0% | x | x
COc1ccc(C(=O)c2sc(Nc3ccc(NC(C)=O)cc3)nc2C)cc1 | 0.0% | 15.0% | 8.5% | -26.4% | u | -20.0%
CCCCCCNC(=O)c1ccc(Nc2ccc(-c3ccccc3)nn2)cc1 | x | x | x | 0.8% | x | x
SMILES | PLK1 PBD block | BAZ2B inh | HP1b chromo inh | 12-LOX inh | G9a block | JMJD2A Tudor
O=C(Nc1ccccc1)C1CC2CCCC(C1)C2=O (stereo not given) | -1.8% | -1.6% | 18.5% | 2.3%[57.4 µM] | -46.0%[12.7 µM] | -11.2%
Cc1cccc(OC(C)C(=O)Nc2nc(-c3cccnc3)cs2)c1 (stereo not given) | -23.0% | x | x | -1.2% | x | x
Cc1nn(-c2ccccc2)c2nc(-c3ccncc3)cc(C(=O)NCc3ccco3)c12 | 29.9µM* | -0.6% | -12.3% | 0.0% | 50.1µM* | u
CC1CCc2c(sc(N)c2C#N)C1 (stereo not given) | x | x | x | -93.0% | x | x
COC(=O)c1[nH]c2ccc(Br)cc2c1NC(=O)CN1CCCc2ccccc21 | -12.3% | -6.2%[57.1 µM] | 31.7% | -10.2%[57.4 µM] | -24.0%[59 µM] | -26.1%
Cc1cc(C)c(C)c(S(=O)(=O)N2CCN(C(=S)NCC3CCCO3)CC2)c1C (stereo not given) | -4.6% | x | 16.6% | -17.5% | 5.3% | -23.9%
CCOC(=O)N1CCN(CC(=O)c2ccc3c(c2)CCN3C(C)=O)CC1 | -11.7% | -0.9% | 31.1% | 13.5% | 31.6µM* | -22.5%
COc1ccc(C(=O)NCc2nnc(SCC(=O)N3CCCCCC3)o2)cc1OC | -7.6% | 2.3% | 10.7%[57 µM] | 1.9% | 24.3% | -13.8%
CCOC(=O)C1(CCOc2ccccc2)CCN(Cc2cccc(OC)c2)CC1 | -15.7% | x | 58.6% | 0.7% | x | 3.6%
CS(=O)(=O)c1ccc(N)cc1 | -2.8% | 7.7% | 42.9% | 5.5% | 44.7µM* | -9.0%
COc1ccc(N2C(=O)[C@@H]3[C@H](C2=O)[C@H]2c4ccccc4C=CN2[C@@H]3C(=O)Nc2ccccc2)cc1 | 31.6% | -31.2% | 4.9% | u | 8.91µM* | u
COc1cccc(C2CNC3(CCCC(C)C3)c3[nH]c4ccccc4c32)c1OC (stereo not given) | -21.0% | 44.7µM* | 4.9% | u | u | u
C=CCOc1cccc(C2C(C(=O)c3ccco3)=C(O)C(=O)N2Cc2ccncc2)c1 (stereo not given) | 2.1% | -28.1% | 53.3% | u | u | -5.6%
Cc1ccc(C(=O)N/C(=C\c2cccs2)C(=O)N2CCN(C)CC2)cc1C | -4.1% | -2.2% | 17.8% | 0.6% | 70.8µM* | -8.3%
O=C(CSc1nnc2scc(-c3ccccc3)n12)Nc1nsc(-c2ccccc2)n1 | -4.1% | 56.2µM* | 19.8% | u | u | u
COCC(=O)Nc1cc([N+](=O)[O-])ccc1C | 11.9µM* | -22.0% | 2.0% | 4.9% | 34.4%[0.501 µM] | -1.4%[11.4 µM]
O=C(Cc1cccc(F)c1)N1CCC2(CCC(=O)N(CC3CC3)CC2)CC1 | x | x | x | -7.2% | x | x
Cc1cc(-c2nnc(SCC(=O)Nc3c(C)cccc3C)n2N)n[nH]1 | -0.5% | 0.1% | 45.9% | 2.1% | 29.9% | 0.0%
O=C(O)CCCC(=O)NCCc1cccc(Cl)c1 | 2.6% | -17.7% | 30.6% | 0.0% | 5.8%[59 µM] | -3.6%
CCCCCCn1c(N2CCN(CC(N)=O)CC2)nc2c1c(=O)[nH]c(=O)n2C | x | x | x | -2.5% | x | x
